Results published in ChEMBL document CHEMBL3988442, “University of Dundee, Small-Polar-MMV Screening Library” (2021).
Hit rate of the full screen: of about 48,000 compounds, about 13,000 (27%) showed an effect of 50% or more. Some of the results follow.

Tested on: Wolbachia pipientis
Experiment: Anti-Wolbachia Cell-Based Screen
Type: functional
Design: scale not given: in the data most compounds retested in dose-response had high values
Conditions: 5 µM

First: COC(=O)c1cccc(S(=O)(=O)N2CSCC2C(=O)N(C)C2CC2)c1 (stereo not drawn)
Second: COc1nn(C)c2c1CCCN(S(=O)(=O)c1cccc(C)c1)C2
The “Percent Effect” value of the first is lower: -20.06% for the first, 0.0765% for the second.

First: CCC(=O)NCC(=O)N(C)C(c1ccc(Cl)cc1)c1cccnc1 (stereo not drawn)
Second: CNC(=O)NCC(=O)N(C)C(c1ccc(Cl)cc1)c1cccnc1 (stereo not drawn)
The “Percent Effect” value of the first is higher: 138.5% for the first, 108.8% for the second.

Compared with `CN(CC(=O)N(C)C(c1ccc(Cl)cc1)c1cccnc1)C1CC1` (stereo not drawn), `CN(CC(=O)N(C)C(c1cccnc1)c1ccc(F)c(F)c1)C1CC1` (stereo not drawn) is lower in “Percent Effect” value: 97.71% for the first, 12% for the second.

Going from `CCN(C(c1ccc(OC)cc1)c1cccnc1)S(C)(=O)=O` (stereo not drawn) to `CC(=O)N(C)C(c1cccnc1)c1ccc(F)c(F)c1` (stereo not drawn), the “Percent Effect” value falls from 3.822% to 0.3352%.

Compared with `CCN(C(C)=O)C(c1cccnc1)c1cc(C)cc(C)c1` (stereo not drawn), `CNC(=O)NC(=O)CN(C)C(c1cccnc1)c1ccc(F)cc1F` (stereo not drawn) is lower in “Percent Effect” value: 0.6077% for the first, -23.22% for the second.

First: CC(C)C(c1cccnc1)N(C)C(=O)Cc1c(F)cccc1F (stereo not drawn)
Second: CCN(Cc1c(F)cccc1F)C(=O)c1ccncc1O
The “Percent Effect” value of the first is higher: 1.062% for the first, -5.979% for the second.

Going from `CC(C)N1CCC(N2CCOC3(CCCC3)C2)C1=O` (stereo not drawn) to `CC(C)CCN1CC2(CCCN(C(=O)NCc3cccs3)C2)CCC1=O` (stereo not drawn), the “Percent Effect” value falls from 10.32% to 1.307%.

Compared with `Cc1cnc(CNc2c(F)cccc2-n2cccn2)o1`, `O=C(O)Cc1cccc(-n2ccnc2-c2ccc(F)c(Cl)c2)c1` is higher in “Percent Effect” value: -16.45% for the first, -0.5745% for the second.

First: O=C(O)C(F)(F)F.O=C(O)C(F)(F)F.O=C(O)C(F)(F)F.O=C(O)c1cc2c(nc1-c1ccncc1)CCN(C1CCOC1)CC2 (stereo not drawn)
Second: O=C(O)C(F)(F)F.O=C(O)C(F)(F)F.c1cncc(CN2CCc3ncnc(C4CC4)c3CC2)c1
The “Percent Effect” value of the first is lower: -8.005% for the first, 8.838% for the second.

Going from `O=C(O)CCc1cc2n(n1)CCCN(C(=O)c1ccc(F)cc1F)C2` to `O=C(O)CCc1nc2nccc(-c3ccc(F)cc3)n2n1`, the “Percent Effect” value rises from -66.14% to 119.2%.

First: O=C(O)CCc1nc2nccc(C(F)(F)F)n2n1
Second: CC(C)c1cc(C(F)(F)F)n2nc(CCC(=O)O)nc2n1
The “Percent Effect” value of the first is higher: 112.1% for the first, -4.305% for the second.

First: N#Cc1ccnc(N2CCN(CC(O)c3ccc(F)cc3)CC2)c1 (stereo not drawn)
Second: Cc1ccc(C(=O)NCc2ccnc(N3CCN(C)CC3)c2)cn1
The “Percent Effect” value of the first is higher: -11.77% for the first, -19.75% for the second.

First: O=C(O)Cc1nc2nccc(-c3ccc(F)cc3)n2n1
Second: Cn1c(-c2ccc(F)cc2)cn2cc(C(=O)N3CC[C@@H](O)C3)nc2c1=O
The “Percent Effect” value of the first is higher: 127% for the first, 4.586% for the second.

Going from `COCC1CCN(S(=O)(=O)N2C[C@H](c3ccccc3)[C@@H](N)C2)CC1` to `O=C(O)C(F)(F)F.c1ccc(CN2CCc3ncnc(C4CC4)c3CC2)cc1`, the “Percent Effect” value rises from -1.102% to 85.35%.

Going from `CCc1ccc2nc(C)cc(C(=O)NCc3csc(N(C)C)n3)c2c1` to `CCc1cc(C(=O)NCC2CCN(Cc3cccc(C)n3)C2)on1` (stereo not drawn), the “Percent Effect” value rises from -26.8% to 1.32%.

First: O=C(C1CC1)N1CC[C@H]2C(=O)N(c3ccsc3)CCO[C@H]2C1
Second: CCn1cc(CN2C[C@H]3CC[C@@H]2CN(C(=O)C2CCC2)C3)cn1
The “Percent Effect” value of the first is higher: 9.146% for the first, 1.465% for the second.

First: FC(F)C(F)(F)COCc1ncnn1-c1ccc2c(c1)OCO2
Second: O=C(O)C(F)(F)F.c1nc2c(c(C3CC3)n1)CCN(Cc1ccc3c(c1)OCO3)CC2
The “Percent Effect” value of the first is higher: -0.1872% for the first, -14.88% for the second.

Going from `CN(C)C(=O)NC1COC2(CCN(Cc3ccc(Cl)c(F)c3)CC2)C1.O=C(O)C(F)(F)F` (stereo not drawn) to `Fc1ccc(CN2CCc3ncnc(C4CCOC4)c3CC2)cc1.O=C(O)C(F)(F)F` (stereo not drawn), the “Percent Effect” value falls from 5.668% to -4.98%.

Going from `O=C(c1ccc(Oc2cccnc2)cc1)N1CCN(CCO)CC1` to `O=C(c1ccc(Cn2cccc2)cc1)N1CCN(CCO)CC1`, the “Percent Effect” value rises from 6.053% to 94.5%.

Going from `CC(O)CN1CCN(C(=O)c2ccc(Cn3cccn3)cc2)CC1` (stereo not drawn) to `CC(O)CN1CCN(C(=O)c2ccc(Cn3cccc3)cc2)CC1` (stereo not drawn), the “Percent Effect” value falls from 3.707% to 3.366%.

Going from `CCCN1CCN(C(=O)c2ccc(Cn3cc(Br)cn3)cc2)CC1` to `CCC(O)CN1CCN(C(=O)c2ccc(Cn3cccc3)cc2)CC1` (stereo not drawn), the “Percent Effect” value rises from -5.49% to 90.26%.

Compared with `Cc1cc2c(c(-c3cnccn3)c1)OC(CN)C2` (stereo not drawn), `COc1ncc(C)cc1NC(=O)CCc1ccccn1` is lower in “Percent Effect” value: -6.126% for the first, -10.54% for the second.

Going from `CCN(Cc1nc(COC)no1)Cc1cccnc1NC(=O)C(C)(C)C` to `CCc1nc(CN2CCCN(c3nc4ccccc4o3)CC2)no1`, the “Percent Effect” value rises from -4.491% to 1.249%.

Compared with `Cc1c(Cl)cccc1NC(=O)Cn1cc(C(=O)O)ccc1=O`, `Cc1c(Cl)cccc1NC(=O)CCNc1ccc(C#N)cn1` is lower in “Percent Effect” value: 1.545% for the first, 0.2076% for the second.

Compared with `Cc1c(Cl)cccc1NC(=O)c1nc[nH]n1`, `Cc1cc(NC(=O)c2ccc(N3CCOCC3)c(F)c2)[nH]n1` is lower in “Percent Effect” value: 83.83% for the first, -5.615% for the second.

Going from `COc1ccc(CN2CCc3ncnc(C4CCOC4)c3CC2)cc1.O=C(O)C(F)(F)F` (stereo not drawn) to `COc1ccc(CN2CCc3ncnc(C4CC4)c3CC2)cc1.O=C(O)C(F)(F)F`, the “Percent Effect” value rises from -16.69% to 110.6%.

First: O=C(O)C(F)(F)F.O=C(O)C(F)(F)F.c1ccc(CN2CCc3ncnc(C4CC4)c3CC2)nc1
Second: Fc1ccc(CN2CCc3ncnc(C4CC4)c3CC2)cc1.O=C(O)C(F)(F)F
The “Percent Effect” value of the first is lower: -2.713% for the first, 98.26% for the second.

Going from `CCN(C)c1ncnc2c1CCN(Cc1ccc(OC)cc1)CC2.O=C(O)C(F)(F)F.O=C(O)C(F)(F)F` to `CN1CCN(C)C(c2nnc3ccc(C(=O)N4CCOCC4)cn23)C1.O=C(O)C(F)(F)F.O=C(O)C(F)(F)F` (stereo not drawn), the “Percent Effect” value rises from -7.101% to 7.547%.

Compared with `Cc1ccc(O)c(C(=O)N2CCC(CNC(=O)OC(C)(C)C)C2)c1` (stereo not drawn), `CCn1ncnc1CN1CCC(CNC(=O)c2cccc(C)c2)C1` (stereo not drawn) is higher in “Percent Effect” value: 18.78% for the first, 94.27% for the second.

Going from `Cl.O=C(NC[C@@]1(COc2cnccn2)C[C@@H](O)[C@@H](O)C1)C1CC1` to `O=C(NC1CCc2nccn2C1)c1ccc(OCC2CC2)nc1` (stereo not drawn), the “Percent Effect” value falls from -0.6559% to -10.39%.

First: O=C(NCCc1ccccc1F)NCC(O)c1cccc(F)c1 (stereo not drawn)
Second: O=C(NCc1ccccc1F)NCC(O)c1cccc(F)c1 (stereo not drawn)
The “Percent Effect” value of the first is lower: 91.24% for the first, 109.5% for the second.

Going from `O=C(NCC(O)c1cccc(F)c1)c1cccnc1O` (stereo not drawn) to `Nc1cc(C(=O)NCC2CCN(Cc3cccc(O)c3)C2)ccn1` (stereo not drawn), the “Percent Effect” value falls from -4.303% to -106.2%.

First: Cc1nc(N2CCC(C(O)c3nccn3C)CC2)c2sccc2n1 (stereo not drawn)
Second: CO[C@H]1[C@@H]2CC[C@H]1CN(c1nc(C)nc3ccsc13)C2
The “Percent Effect” value of the first is lower: -1.351% for the first, 116.9% for the second.

First: CO[C@H]1[C@@H]2CC[C@H]1CN(c1nc(C)nc3sccc13)C2
Second: COCc1nc(C(=O)N2CCCCC2Cn2cc(C)cn2)cs1 (stereo not drawn)
The “Percent Effect” value of the first is higher: 2.93% for the first, 2.393% for the second.

First: Cc1nc2c(c(N3CCC(O)(CN4CCCC4)CC3)n1)CCNCC2
Second: Cn1nc(C2CC2)c2c1NC(=O)CC2c1cc(CN2CCCC2)cs1 (stereo not drawn)
The “Percent Effect” value of the first is higher: -22.09% for the first, -26.2% for the second.

First: CNc1cncc(C2CCCN2C(=O)CCn2ccnc2C(C)C)n1 (stereo not drawn)
Second: CCc1nccn1CCC(=O)N1CCCC1c1cncc(NC)n1 (stereo not drawn)
The “Percent Effect” value of the first is higher: 103% for the first, 72.9% for the second.

Compared with `CNc1cncc(C2CCCN2C(=O)CCn2ccnc2)n1` (stereo not drawn), `CNc1cncc(C2CCCN2C(=O)Cn2ccnc2C)n1` (stereo not drawn) is higher in “Percent Effect” value: 78.35% for the first, 100.6% for the second.

Going from `CNc1cncc(C2CCCN2C(=O)c2ccc3oc(=O)n(C)c3c2)n1` (stereo not drawn) to `CNc1cncc(C2CCCN2C(=O)Cn2c(=O)oc3ccccc32)n1` (stereo not drawn), the “Percent Effect” value rises from -20.51% to 88.17%.

Going from `Cn1cc(C2CCCN2C(=O)CCn2ccc3ccccc32)cn1` (stereo not drawn) to `CCc1nccn1CCC(=O)N1CCCC1c1ccc(F)cc1` (stereo not drawn), the “Percent Effect” value falls from 20.59% to 18.71%.

First: CC(C)c1nccn1CCC(=O)N1CCCC1c1cccn1C (stereo not drawn)
Second: CC(C)c1nccn1CCC(=O)N1CCCCC1c1ccn[nH]1 (stereo not drawn)
The “Percent Effect” value of the first is lower: 1.985% for the first, 89.39% for the second.

Going from `O=C(NCCCn1ccnc1)N1CCCC1c1ccncc1` (stereo not drawn) to `COCc1nc(C(=O)N2CCCC2c2ccccc2C)cs1` (stereo not drawn), the “Percent Effect” value rises from 0.09304% to 8.95%.

Compared with `O=C(Cn1c(=O)oc2ccccc21)N1Cc2cncnc2C1`, `Cc1cc(CN2CCC(CNC(=O)c3nccc4ccccc34)C2)[nH]n1` (stereo not drawn) is higher in “Percent Effect” value: -8.946% for the first, 5.129% for the second.

Going from `CC(C)(C)Cc1noc2ncc(C(=O)N3CCCSCC3)cc12` to `Cc1cnn(CC2CCCN2C(=O)c2csc(C(C)C)n2)c1` (stereo not drawn), the “Percent Effect” value rises from -8.808% to 113.9%.

Compared with `CN(C(=O)Cc1ccc(NC(=O)NC2CC2)cc1)c1ccccc1`, `C=C(C)CN1CCC(NC(=O)NCCc2ccc(N(C)C)cc2)CC1` is lower in “Percent Effect” value: 5.932% for the first, -10.94% for the second.

Compared with `COc1cccc(/C=C/CCN2CCC(C(=O)N3CCCC3)CC2)c1`, `Cc1cnn(CC2CCCCN2C(=O)c2ccc(C#N)c(C)n2)c1` (stereo not drawn) is higher in “Percent Effect” value: -5.123% for the first, 2.901% for the second.

Going from `CCc1nccn1CCC(=O)N1CC[C@H](CO)[C@H](O)C1` to `CCn1ccnc1CN1CCC(CNC(=O)c2ccc(C)nc2)C1` (stereo not drawn), the “Percent Effect” value rises from -12.26% to -5.867%.

First: O=C(NC1CCN(C2CC2)CC1)c1[nH]nc(C2CC2)c1Cl
Second: Cc1cnn(CC2CCCN2C(=O)c2csc(C3CC3)n2)c1 (stereo not drawn)
The “Percent Effect” value of the first is lower: 0.5841% for the first, 86.35% for the second.

Compared with `CSCC(C)(O)CNC(=O)Nc1cc(C)cc(C)c1` (stereo not drawn), `CCc1ccc(C(=O)O)cc1S(=O)(=O)Nc1ccc(=O)n(C)c1` is higher in “Percent Effect” value: -12.06% for the first, -7.326% for the second.

Going from `CCOCCn1c(=O)[nH]c2cc(C(=O)N(C)Cc3cc(C)[nH]n3)ccc21` to `CCn1ncnc1CN1CCC(CNC(=O)c2cccc(C)n2)C1` (stereo not drawn), the “Percent Effect” value rises from 4.063% to 95.93%.

Compared with `CNc1cc(N2CCCC2CNCc2cnc(C)cn2)ncn1` (stereo not drawn), `CNc1cc(N2CCC(O)(CNC(=O)c3ccc(C)nc3)C2)ncn1` (stereo not drawn) is higher in “Percent Effect” value: -4.576% for the first, 87.58% for the second.

Going from `COCc1nc(C(=O)N2CCCC2Cn2cc(C)cn2)cs1` (stereo not drawn) to `CC(=O)N1CCc2nc3sc(C(N)=O)c(N)c3c(C(F)(F)F)c2C1`, the “Percent Effect” value falls from 115.1% to 0.4865%.

In the case of `CC(Nc1ccc(CN2CCCC2=O)cc1)c1ccc(C#N)cc1` (stereo not drawn), the “Percent Effect” value is reported as 3.244%.
